# Bioassay records from PubChem.
# HT1080 IDH1KD tx – qHTS for induction of synthetic lethality in tumor cells producing 2HG: qHTS for the HT-1080-IDH1KD cell line. Potency, µM (series often up to 46.1 µM), inactives show at the top dose activity, negative = toxicity, most hits filed as cytotoxic. HT-1080 IDH1 knockdown viability, ATP luminescence, 48 h. AID 686971, 2013. 360,000 tested, 2% active;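 also: 0% = DMSO wells and -100% = cell-free medium wells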
#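 Viability of IDH1-knockdown HT-1080 fibrosarcoma cells was assessed by CellTiter-Glo after 48 h at 37 °C with titrated compound; concentration-effect curves were classified by fit quality and response size.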
# KB-3-1 cytotox – qHTS assay for MDR1-selective chemotherapeutics: Primary screen using the parental adenocarcinoma cell KB-3-1. KB-3-1 viability, CellTiter-Glo ATP luminescence, 72 h. 400,000 tested, 1.4% active. Potency, µM (top dose mostly 46.1 µM), most hits filed as cytotoxic; also: nearly all actives have a fitted effect of over 60% in size
#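 Here the drug-naive KB-3-1 line serves as comparator for MDR sub-line selectivity; cells received compound titrations, 72 h at 37 °C, then CellTiter-Glo readout.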
# KB-V1 cytotox – qHTS assay for MDR1-selective chemotherapeutics: Primary screen using the drug-selected MDR subline cells KB-V1 | Potency, µM (series often up to 46.1 µM), hits mostly cytotoxic | 400,000 tested, 3.4% active | KB-V1 MDR cells viability, CellTiter-Glo, 72 h | AID 1347076, 2019; also: nearly all actives have a fitted effect of over 60% in size
#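 qHTS viability screen in drug-selected KB-V1 MDR cells: 72 h compound treatment at 37 degrees C, ATP luminescence end point.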
# TDP1 cell noCPT – qHTS for Inhibitors of human tyrosyl-DNA phosphodiesterase 1 (TDP1): qHTS in cells in absence of CPT; DT40 Tdp1-/- hTDP1 cells, no CPT, ATP luminescence, 48 h; Potency, µM (highest dose often 46.2 µM), for inactives: top-dose activity change, negative = growth inhibition, usual class: inhibitors; 420,000 tested, 15% active; also: nearly all actives have a fitted effect of over 55% in size
#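 Chicken DT40 Tdp1-/- cells complemented with human TDP1, screened without camptothecin (DMSO vehicle only), 400 cells/well. Compounds pin-transferred, cells incubated at 37 °C for at least 48 hr. Growth read as ATP-dependent luminescence (CellTiter-Glo, 30 min at RT).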
# HT1080NT lethal – qHTS for induction of synthetic lethality in tumor cells producing 2HG: qHTS for the HT-1080-NT fibrosarcoma cell line | HT-1080-NT fibrosarcoma viability, CellTiter-Glo ATP luminescence, 48 h | Potency, µM (top dose mostly 46.1 µM), for the others: at the highest dose activity, negative = less viability, hits mostly cytotoxic | 360,000 tested, 1.6% active | AID 686970, 2013;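 also: NT is the 2HG producing partner of a matched IDH1 knockdown line; 0% = DMSO-treated cells and -100% = media-only wells without cells; nearly all actives have a fitted effect of over 55% in size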
#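 750 cells/well, RPMI + 5% FBS; 2 h settle, compound pin-transfer, 48 h at 37 degrees C. CellTiter-Glo 10 min RT, luminescence. Normalized to DMSO and media-only wells.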
# DT40 TDP1 CPT – qHTS for Inhibitors of human tyrosyl-DNA phosphodiesterase 1 (TDP1): qHTS in cells in presence of CPT; 420,000 tested, 12% active; Potency, µM (titrated, usually from 46.2 µM), for the others: at the top dose activity change, negative = growth inhibition, hits mostly inhibitors; chicken DT40 Tdp1-/-;hTDP1 cells + 20 nM CPT, ATP luminescence, 48 h; also: nearly all actives have a fitted effect of over 55% in size
#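 Cell growth measured by CellTiter-Glo luminescence after a minimum 48 h, 37 C compound exposure with 20 nM CPT in Tdp1-knockout DT40 cells stably expressing hTDP1, seeded 400/well; qHTS titration format.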
# Numbers without * were called inactive; i = inactive; ? = inconclusive; / = not tested or not shown; [ ] = remark or other dose. A selection: hits, their analogues and other compounds. The true share with any hit is near 19%. Calls follow the shape of the dose curve; as a rule, active = well fitted curve in the direction sought with a large enough effect; inconclusive = small, poorly fitted or top-dose-only effect, or another doubt; inactive = no such curve, though single readings can be large; an effect the other way counts as inactive or inconclusive. Unless noted, % is scaled to controls: 0 for no effect and ±100 for the full control effect; potency is read from the fitted curve at half-maximal effect.
SMILES,HT1080 IDH1KD tx,KB-3-1 cytotox,KB-V1 cytotox,TDP1 cell noCPT,HT1080NT lethal,DT40 TDP1 CPT
Cc1cccc(NC(=O)CNC(=O)c2cc(S(=O)(=O)N(C)C)ccc2N2CCCC2)c1C,-4%,i,i,?,0%,-22%
CCCCNC(=O)c1ccc2c(c1)N(C)C(=O)c1ccccc1S2,9%,i,i,?,-10%,?
C=CCN(C(=O)CSC1=NC(=O)CN1C(C)=O)c1nc(C)c(-c2ccccc2)s1,?,i,i,18µM*,?,?
O=c1cc2nc(-c3ccccc3F)nc(SCc3ccc(Br)cc3)n2[nH]1,/,i,i,12µM*,/,18µM*
CSc1ncnc2c1ncn2CCCN[C@H](C)c1cccc2ccccc12,-12%,i,i,?,-13%,-28%
COc1ccc(-c2ccc(CN3C(C)C(=O)N(Cc4cn(CC5CCCCC5)nn4)CCS3(=O)=O)cc2)cc1 (stereo not drawn),?,?,?,10µM*,-10%,15µM*
CC(=O)Nc1cc(-c2cccc(NS(C)(=O)=O)c2)cn2c(-c3ccc(F)c(Cl)c3)cnc12,?,i,?,23µM*,?,?
CSc1nnc(-c2cc3c(-c4ccccc4)nn(C)c3s2)n1C,-7%,i,?,23µM*,-3%,?
CCCCCCCC/C=C\CCCCCCCC(=O)OCC(CO)OC(=O)CCCCCCC/C=C\CCCCCCCC (stereo not drawn),/,/,/,-7%[4.12 µM],/,-29%[4.12 µM]
N#Cc1ccc(S(=O)(=O)N2CCCCC2c2cc(C(=O)N3CCOCC3)no2)cc1 (stereo not drawn),21%,i,i,-18%,?,-5%
COc1ccc(N2CC(NC(=O)COc3ccc(F)cc3)CC2=O)cc1OC (stereo not drawn),/,/,/,-14%,/,-7%
N#Cc1c(N2CCN(c3ccc([N+](=O)[O-])cc3)CC2)[n+](=O)c2ccc(Cl)cc2n1[O-],-1%,?,?,1.2µM*,10%,0.46µM*
CC(=O)c1cccc(OC(=O)C2=CC=CN3CCS(=O)(=O)N=C23)c1,5%,i,i,12%,4%,1%
O=C(O)COc1ccccc1/C=N/NC(=O)c1cc2ccccc2cc1O,-29%,i,i,9%,-31%,-11%
NS(=O)(=O)c1ccc(CCNc2nccn(-c3cccc(C(F)(F)F)c3)c2=O)cc1,/,i,i,?,/,-17%
CCC1Sc2ccc(S(=O)(=O)Nc3cc(OC)cc(OC)c3)cc2NC1=O (stereo not drawn),-6%,i,i,?,?,16µM*
Cc1cccc(C(=O)N2CCC[C@H]2C(=O)N2CCC[C@H]2C(=O)NCc2ccncc2)c1,3%,i,i,1%,11%,1%
COc1ccc(/C=C2\COc3ccccc3C2=O)cc1OC,18µM*,?,i,21µM*,12µM*,15µM*
COc1ccc(NC(=O)CSc2nc3[nH]ncc3c(=O)[nH]2)cc1OC,2%,i,i,-3%,5%,-8%
COc1ccc(CN2C(=NC(=O)C3CCCCC3)SC3CS(=O)(=O)CC32)cc1 (stereo not drawn),-5%,i,i,18%,20%,-1%
COc1ccc(CNc2nc3ccccc3n2Cc2ccc(C)cc2)cc1OC,9%,i,3.3µM*,?,-1%,?
COc1ccc(C(=S)N2CCN(c3cccc(Cl)c3)CC2)c(OC)c1,?,6.5µM*,i,4.1µM*,?,2.6µM*
